From article PMC5540273 (PLoS ONE, 2017)

Each molecule was assayed on BMPR1A. Settings: concentration: 1 μM, replicates: in singlicate; n = 1.
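Also: KINOMEscan kinase panel screen.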

| Structure (SMILES) | %Inh [%] |
| --- | --- |
| CN1C(=O)C(Nc2ccc(Cl)c(C(=O)O)c2)=C(c2ccc(Cl)cc2)C1=O [SB-404290] | 4 |
| Cc1cccc(-c2nc(-c3ccc(S(C)(=O)=O)cc3)sc2-c2ccnc(NCCc3ccccc3)c2)c1 | 27 |
| COc1cccc(-c2cc(-c3c[nH]nc3-c3ccccn3)ccn2)c1 [GW680338] | 0 |
| Cl.NC(=O)c1cccc(Nc2nccc(Nc3ccc(Oc4cccc(Cl)c4)c(Cl)c3)n2)c1 [GW659008] | 0 |
| Cn1ccc2ncnc(Oc3ccc(NC(=O)Nc4ccccc4)cc3)c21 | 0 |
| Cc1ccc(C(=O)Nc2ccc(Nc3ccnc4cc(-c5ccccn5)ccc34)cc2O)cc1.Cl [GW440146] | 0 |
| Cc1c(O)cccc1Nc1ccnc2ccc(C(F)(F)F)cc12.Cl [GW466413] | 0 |
| CC(C)(C)c1ccc(C(=O)Nc2cn3cc(-c4cccnc4)ccc3n2)cc1 | 34 |
| CC1=C(C(=O)Nc2cc3cn[nH]c3cc2F)C(c2ccc(C(F)(F)F)cc2)CC(=O)N1 (stereo not drawn) [GSK429286] | 0 |
| Cl.c1ccc(-c2n[nH]cc2-c2ccnc(-c3ccc(CN4CCOCC4)cc3)c2)nc1 [GW776245] | 0 |
| Cc1cccc(-c2cc(Nc3ccncc3)c3ccccc3n2)n1 [GSK223675] | 0 |
| Cc1cccc(-c2nc(Nc3ccncc3)c3ccccc3n2)n1 [GW855857] | 0 |
| COc1ccc2nc(-c3cccc(C)n3)nc(Nc3ccncc3)c2c1 [GSK204919] | 0 |
| COc1ccc(C2=C(Nc3cccc(C(=O)O)c3)C(=O)NC2=O)cc1 [SB-390765] | 13 |
| COc1ccc(Nc2nccc(-c3cccc(NC(=O)c4cc5cc(F)ccc5[nH]4)c3)n2)cc1 [GSK1229782] | 10 |
| CCCc1ccc(S(=O)(=O)NC2CCN(c3ccnc(Nc4ccc(F)cc4)n3)C2)cc1 (stereo not drawn) [GSK1379715] | 0 |
| CC(=O)Nc1nc2cnc(Nc3cc(NC(=O)c4cccc(CCC#N)c4)ccc3C)nc2s1 | 0 |

| Structure (SMILES) | %Inh [%] |
| --- | --- |
| Cc1ccc(NC(=O)Nc2cc(C(C)(C)C)nn2-c2ccccc2)cc1 [GSK1014915] | 0 |
| Cc1cccc(-c2nc(Nc3ccc4[nH]ncc4c3)c3ccccc3n2)n1 [GW857175] | 60 |
| Cc1cccc(-c2nc(C)cc(Nc3ccncc3)n2)n1 [GSK257997] | 14 |
| CS(=O)(=O)c1ccc(-c2nc3n(c2-c2ccncc2)CCC3)cc1 [SKF-105942] | 0 |
| O=C(Nc1ccc2c(c1)OCO2)NC1CCN(c2ccnc(Nc3ccc(F)cc3)n2)C1 (stereo not drawn) [GSK1379724] | 0 |
| O=c1cc(N2CCOCC2)nc2n(Cc3cccc(Cl)c3Cl)ccn12 [GSK2286295] | 0 |
| COC(=O)c1c(-c2ccccc2)c2cc(OC)ccc2c(=O)n1Cc1ccccc1 | 0 |
| O=C(Nc1ccccc1)Nc1cccc(Oc2ccc3nccn3n2)c1 | 0 |
| Fc1cc(Cl)ccc1Nc1ccnc2cc(I)ccc12 [GW551191] | 0 |
| Cc1ccc(NC(=O)Nc2cccc(Cl)c2)cc1-c1ccc(C(=O)Nc2ccncc2)cc1 [GSK1398468] | 0 |
| O=C(O)COc1ncnc2cc(-c3ccc4[nH]ncc4c3)sc12 | 19 |
| Cn1ccc2ncnc(Oc3cccc(C(=O)Nc4ccccc4)c3)c21 | 5 |
| Cc1ccccc1-n1cnc2c(N)ncnc21 [SKF-97510] | 0 |
| COc1cc2ncnc(Nc3ccc4nc(-c5ccccc5)[nH]c4c3)c2cc1OC.Cl [GW282450] | 0 |
| Cl.O=C(Nc1cccc(-c2nn3ncccc3c2-c2ccnc(Nc3cccnc3)n2)c1)c1c(F)cccc1F [GSK312879] | 0 |
| NC(=O)c1nnc2ccccc2c1N | 7 |
| CN(C)CCN(C)C(=O)c1cc(-c2ccncc2)c(-c2ccc(Cl)c(O)c2)o1.Cl.Cl [SB-710397] | 0 |

What follows are molecules tested on BMPR1B. Settings: concentration: 1 μM, replicates: in singlicate; n = 1.

| Structure (SMILES) | %Inh [%] |
| --- | --- |
| CN1C(=O)C(Nc2ccc(Cl)c(C(=O)O)c2)=C(c2ccc(Cl)cc2)C1=O [SB-404290] | 0 |
| Cc1cccc(-c2nc(-c3ccc(S(C)(=O)=O)cc3)sc2-c2ccnc(NCCc3ccccc3)c2)c1 | 6 |
| COc1cccc(-c2cc(-c3c[nH]nc3-c3ccccn3)ccn2)c1 [GW680338] | 0 |
| Cl.NC(=O)c1cccc(Nc2nccc(Nc3ccc(Oc4cccc(Cl)c4)c(Cl)c3)n2)c1 [GW659008] | 0 |
| Cn1ccc2ncnc(Oc3ccc(NC(=O)Nc4ccccc4)cc3)c21 | 0 |
| Cc1ccc(C(=O)Nc2ccc(Nc3ccnc4cc(-c5ccccn5)ccc34)cc2O)cc1.Cl [GW440146] | 0 |
| Cc1c(O)cccc1Nc1ccnc2ccc(C(F)(F)F)cc12.Cl [GW466413] | 44 |
| CC(C)(C)c1ccc(C(=O)Nc2cn3cc(-c4cccnc4)ccc3n2)cc1 | 0 |
| CC1=C(C(=O)Nc2cc3cn[nH]c3cc2F)C(c2ccc(C(F)(F)F)cc2)CC(=O)N1 (stereo not drawn) [GSK429286] | 0 |
| Cl.c1ccc(-c2n[nH]cc2-c2ccnc(-c3ccc(CN4CCOCC4)cc3)c2)nc1 [GW776245] | 52 |
| Cc1cccc(-c2cc(Nc3ccncc3)c3ccccc3n2)n1 [GSK223675] | 0 |
| Cc1cccc(-c2nc(Nc3ccncc3)c3ccccc3n2)n1 [GW855857] | 29 |
| COc1ccc2nc(-c3cccc(C)n3)nc(Nc3ccncc3)c2c1 [GSK204919] | 0 |
| COc1ccc(C2=C(Nc3cccc(C(=O)O)c3)C(=O)NC2=O)cc1 [SB-390765] | 4 |
| COc1ccc(Nc2nccc(-c3cccc(NC(=O)c4cc5cc(F)ccc5[nH]4)c3)n2)cc1 [GSK1229782] | 0 |
| CCCc1ccc(S(=O)(=O)NC2CCN(c3ccnc(Nc4ccc(F)cc4)n3)C2)cc1 (stereo not drawn) [GSK1379715] | 0 |
| CSc1nn2c(=O)cc(N3CCOCC3)nc2n1Cc1cccc(C(F)(F)F)c1C [GSK2363608] | 0 |
| CC(=O)Nc1nc2cnc(Nc3cc(NC(=O)c4cccc(CCC#N)c4)ccc3C)nc2s1 | 0 |

| Structure (SMILES) | %Inh [%] |
| --- | --- |
| Cc1ccc(NC(=O)Nc2cc(C(C)(C)C)nn2-c2ccccc2)cc1 [GSK1014915] | 0 |
| Cc1cccc(-c2nc(Nc3ccc4[nH]ncc4c3)c3ccccc3n2)n1 [GW857175] | 34 |
| Cc1cccc(-c2nc(C)cc(Nc3ccncc3)n2)n1 [GSK257997] | 0 |
| CS(=O)(=O)c1ccc(-c2nc3n(c2-c2ccncc2)CCC3)cc1 [SKF-105942] | 0 |
| O=C(Nc1ccc2c(c1)OCO2)NC1CCN(c2ccnc(Nc3ccc(F)cc3)n2)C1 (stereo not drawn) [GSK1379724] | 0 |
| O=c1cc(N2CCOCC2)nc2n(Cc3cccc(Cl)c3Cl)ccn12 [GSK2286295] | 0 |
| COC(=O)c1c(-c2ccccc2)c2cc(OC)ccc2c(=O)n1Cc1ccccc1 | 0 |
| O=C(Nc1ccccc1)Nc1cccc(Oc2ccc3nccn3n2)c1 | 0 |
| Fc1cc(Cl)ccc1Nc1ccnc2cc(I)ccc12 [GW551191] | 0 |
| Cc1ccc(NC(=O)Nc2cccc(Cl)c2)cc1-c1ccc(C(=O)Nc2ccncc2)cc1 [GSK1398468] | 0 |
| O=C(O)COc1ncnc2cc(-c3ccc4[nH]ncc4c3)sc12 | 18 |
| Cn1ccc2ncnc(Oc3cccc(C(=O)Nc4ccccc4)c3)c21 | 13 |
| Cc1ccccc1-n1cnc2c(N)ncnc21 [SKF-97510] | 0 |
| COc1cc2ncnc(Nc3ccc4nc(-c5ccccc5)[nH]c4c3)c2cc1OC.Cl [GW282450] | 0 |
| Cl.O=C(Nc1cccc(-c2nn3ncccc3c2-c2ccnc(Nc3cccnc3)n2)c1)c1c(F)cccc1F [GSK312879] | 0 |
| NC(=O)c1nnc2ccccc2c1N | 10 |
| CN(C)CCN(C)C(=O)c1cc(-c2ccncc2)c(-c2ccc(Cl)c(O)c2)o1.Cl.Cl [SB-710397] | 0 |
